# Screening results (PubChem BioAssay)
# Only some compounds are listed: those with a hit (about 10% of all), similar ones and a draw of the others.
# 3T3 cytotox = NIH 3T3 cell cytotoxicity | Potency, µM (top dose mostly 96.7 µM), inactives show at the highest dose activity change, negative = cytotoxicity, hits mostly inhibitors | NIH 3T3 viability, CellTiter-Glo ATP luminescence, 48-72 h | 94,000 tested, 4.3% active; further: nearly all actives have a fitted effect of over 55% in size
#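 Cytotoxicity is measured as loss of cellular ATP: NIH 3T3 cells (400/well) are exposed to compound for 48 or 72 hr at 37 °C, then CellTiter-Glo luminescence is imaged after 10 min at room temperature.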
# FLuc inh = blocks purified firefly luciferase enzyme activity; P08659; purified P. pyralis luciferase, luminescence, biochemical; Potency, µM (highest dose often 115 µM), most hits filed as inhibitors; 76,000 tested, 2.5% active; further: nearly all actives have a fitted effect of over 65% in size
#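 Luminescence read by CCD imaging after purified firefly luciferase (10nM final) was added to substrate buffer holding 10uM D-luciferin and 10uM ATP, pH 7.5, pre-dosed with compound.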
# HEK cytotox = cytotoxic compounds in HEK 293 cells; Potency, µM (highest dose often 115 µM), for inactives: at the highest dose activity change, negative = cytotoxicity, most hits filed as inhibitors; HEK 293 viability, ATP luminescence (CellTiter-Glo), 48-72 h; AID 1345083; 94,000 tested, 6.6% active; further: nearly all actives have a fitted effect of over 60% in size
#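 Cytotoxicity was scored by loss of ATP-coupled luminescence (CellTiter-Glo) in HEK 293 cells. Compound treatment ran 48 or 72 hr at 37 degree Celsius, 5% CO2, 95% humidity.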
# hNpr1 antagonist = blocks ANP-stimulated signaling of human Npr1 receptor; HEK293 hNpr1 GloSensor cGMP, ANP-stimulated luminescence; 76,000 tested, 1.6% active; AID 1347048; P16066; Potency, µM (top dose mostly 46.3 µM), for inactives: top-dose activity change, negative = inhibition, actives largely listed as inhibitors; calls by dose curve; further: nearly all actives have a fitted effect of over 60% in size
#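 HEK293 cells stably expressing human Npr1 and cGMP GloSensor pGS-40F, loaded 2 h with 2% GloSensor reagent, given compound 30 min at room temperature. Luminescence read before and 20 min after 0.1 nM hNppA.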
# GPT2 inh = blocks human glutamate pyruvate transaminase 2 | Recombinant GPT2, coupled pyruvate oxidase/HRP Amplex Red fluorescence | Potency, µM (top dose mostly 57.7 µM), inactives show at the highest dose activity change, negative = inhibition, usual class: inhibitors | 100,000 tested, 0.25% active | AID 1671188; further: nearly all actives have a fitted effect of over 60% in size
# Target sequence (Q8TD30 whole entry, looked up): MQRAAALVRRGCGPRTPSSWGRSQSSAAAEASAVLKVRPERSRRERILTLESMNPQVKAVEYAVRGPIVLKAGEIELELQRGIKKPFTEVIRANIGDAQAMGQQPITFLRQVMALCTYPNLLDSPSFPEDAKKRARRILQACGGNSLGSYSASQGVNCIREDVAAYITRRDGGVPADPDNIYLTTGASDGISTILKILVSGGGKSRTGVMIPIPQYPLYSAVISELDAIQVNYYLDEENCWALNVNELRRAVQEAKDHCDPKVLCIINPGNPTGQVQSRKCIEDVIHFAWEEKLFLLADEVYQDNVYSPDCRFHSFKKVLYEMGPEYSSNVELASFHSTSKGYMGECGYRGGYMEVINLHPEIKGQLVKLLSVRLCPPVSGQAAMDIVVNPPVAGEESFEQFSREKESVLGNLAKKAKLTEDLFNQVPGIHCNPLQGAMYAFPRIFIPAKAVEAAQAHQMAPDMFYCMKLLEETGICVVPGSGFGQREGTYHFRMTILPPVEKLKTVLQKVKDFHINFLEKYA
#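 Fluorescence of coupled pyruvate oxidase/HRP/Amplex Red system (50uM Amplex, 30 min, dark) reports pyruvate formed by GPT2. Enzyme reaction: 10ng/uL GPT2, 2mM L-alanine, 250uM a-KG, 30 min room temperature, pH 7.5; 50uM AOA control.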
# * = called active by the depositor; i = inactive; ? = inconclusive; . = not tested or not shown; [ ] = dose if it differs, or a comment. Unless noted, the call rests on the fitted dose curve; in most records, active means well fitted curve in the direction sought with a large enough effect; inconclusive means small, poorly fitted or top-dose-only effect, or another doubt; inactive means no such curve, though single readings can be large; an effect the other way counts as inactive or inconclusive. On the % scale 0 is the no-effect control and ±100 the full control effect; potency means the concentration at half of the fitted maximal effect.
SMILES,3T3 cytotox,FLuc inh,HEK cytotox,hNpr1 antagonist,GPT2 inh
COc1ccccc1C(=O)Nc1cccc(NC(=O)c2cccc(C)c2)c1,.,.,.,.,1%
CC(=O)NC1(C)CCN(Cc2ccc(Nc3ccccc3)cc2)C1 (configuration not stated),?,?,?,2%[70.6 µM],-10%[88.5 µM]
O=C1c2cnc(-c3cc4ccccc4o3)nc2OCCN1c1ccccc1,-93%[138 µM],0.01µM*,-87%[172 µM],0.28µM*,-4%[88.5 µM]
CCCCCNC(=O)c1nc2cccnc2n(Cc2ccc(OC)cc2)c1=O,?,.,?,.,-20%
CC(C)(C)c1coc([C@@H]2COCCN2C2CCCCC2)n1,-4%[174 µM],i,-1%[230 µM],-3%[70.6 µM],-8%[88.5 µM]
O=C(NCc1ccccn1)c1ccc2nnc(C3CCCC3)n2c1,-10%[138 µM],.,2%[172 µM],.,3%[88.5 µM]
Cc1ccc([S+](=O)([O-])N2CCC(N3C(=O)c4c(c(C)nn4-c4ccccc4)C3C)C2)cc1 (configuration not stated),-27%,.,?,.,.
O=C(c1cccc(Cl)c1)N1CCCC2(CN[S+](=O)([O-])c3cccnc3N2)C1 (configuration not stated),-16%,.,-8%,.,.
CCC(=O)N1Cc2ccccc2CC2(CCN(CCc3ccc(C)cc3)CC2)C1,?,.,?,.,i
CCOc1ccc(CC(=O)N2CCN(c3cc(-c4cccs4)[nH]n3)CC2)cc1OCC,28µM*,i,45µM*,-1%,i
Cc1ccc(C2Cn3nnc(C(=O)N4CCN(C(=O)c5ccc(Cl)cc5)CC4)c3CO2)cc1 (configuration not stated),-7%,i,-6%,-4%,3%
CCC1=C(C(=O)OC)C(c2cccc(C)c2)N2C(CC(=O)N3CCCCC3C)=CSC2=N1 (configuration not stated),-20%,i,45µM*,-19%,i
COc1ccc(C(=O)N2CCCC(C(=O)N3CCC(N4Cc5cccn5C4=O)CC3)C2)cc1 (configuration not stated),-16%,.,?,.,i
O=C(NCC1CCCO1)c1ccc(-c2ccc(N3CCCCC3)nc2)cc1 (configuration not stated),-1%,?,-14%,-6%,-1%
CC(C)CCN1CCOc2cc(C(=O)Nc3cccnc3)ccc2C1,-13%[138 µM],i,112µM*,-4%[70.6 µM],4%[88.5 µM]
COc1ccc(-c2nc(C3CC3)nc3c2CCN([S+](=O)([O-])c2cccs2)CC3)cc1,?,.,-25%,.,i
O=C(N[C@H]1[C@H](O)[C@H](O)C[C@@H]1c1ccc(C(F)(F)F)nc1)c1ccc2c(c1)OCCO2,-22%[174 µM],i,-8%[172 µM],-2%[70.6 µM],i
CCCCN(C)C(=O)c1cccc2c1CCN2C(=O)Nc1ccc(OC)cc1,-21%,18µM*,?,-8%,i
Cc1csc(NC(=O)c2nc3c(o2)CCN(Cc2c(F)cccc2F)CC3)n1,?,28µM*,?,3%[70.6 µM],-20%[88.5 µM]
Cc1ccc2c(n1)N(C)[C@H](CO)CCN(Cc1ccc(C(F)(F)F)cc1)C2,63µM*,i,35µM*,-11%[70.6 µM],i
Cc1nn2c(c1-c1cccnc1N1CCOCC1)N(C(=O)COc1ccccc1)CCC2,100µM*,i,1%[172 µM],2%[70.6 µM],-5%[88.5 µM]
O=C(NCCc1ccc(Cl)cc1)C1CCCN(c2nccc(Nc3ccccc3F)n2)C1 (configuration not stated),25µM*,.,22µM*,.,i
COc1ccc(-c2[nH]nc3ncc(C(=O)NCc4ccc(F)cc4)nc23)c(C)c1,22µM*,i,32µM*,-19%[70.6 µM],i
c1cnc2nc(-c3ccncc3)[nH]c2c1,?,i,-20%[230 µM],-2%[70.6 µM],-9%[88.5 µM]
O=C(COc1ccccc1)N1CCOCC12CCN(Cc1ccccc1)CC2,?,i,45µM*,3%[70.6 µM],?
SMILES,3T3 cytotox,FLuc inh,HEK cytotox,hNpr1 antagonist,GPT2 inh
COc1cccc(CN2CC[C@H](c3nc4cc(Cl)ccc4o3)C2)c1,89µM*,?,?,-1%[70.6 µM],-2%[88.5 µM]
CC1=C[C@@H](CN(C)CCc2ccccn2)[C@H](C(C)C)C[C@H]1Cc1nnc(-c2ccncc2)o1,?,i,79µM*,1%,2%
Cc1ccc(-c2nc(C(=O)N3CCN(c4ccc(C)cc4C)CC3)no2)cc1,?,i,?,0%,i
COc1ccc(F)cc1-c1ccc(CN2CCC(NC(=O)c3ccc(NC(C)=O)cc3)C2)cc1 (configuration not stated),20µM*,.,?,.,.
CN1CC(=O)N(c2ccc(Cl)cc2)Cc2c(NC3CCCCC3)ncnc21,?,i,?,6%,2%
Cc1cc(NC(=O)C2CCN(C(=O)c3ncn4c3COC(c3ccc(F)cc3)C4)CC2)ccc1Cl (configuration not stated),?,40µM*,-21%,-3%,2%
CCC(=O)N1CCOc2ccc(CN3CCc4ccccc4C3)cc2C1,-24%,i,?,2%,i
CN(Cc1ccccc1C(F)(F)F)C(=O)Cc1ccccn1,-11%[138 µM],i,0%[172 µM],13%[70.6 µM],-1%[88.5 µM]
O=C(NCc1ccc(F)cc1)c1nc2sccn2c1-c1ccc(C(F)(F)F)cc1,14µM*,.,?,.,i
CN(C)C(=O)N1CCC(C(=O)N2CCC3(CC2)CC(=O)Nc2ccccc2O3)CC1,2%,.,-1%,.,i
COc1ccc2[nH]c(C(=O)NCC(=O)N3CCCCCCNC(=O)CC3c3ccccc3)cc2c1 (configuration not stated),3%,i,?,-12%,1%
CC1(C(=O)N2CCC(c3ccccc3)CC2)CCc2cnc(Nc3ccncc3)nc21 (configuration not stated),?,i,71µM*,?,-18%[88.5 µM]
CC(=O)Nc1cccc(-c2cnc3n[nH]c(-c4sccc4C)c3n2)c1,?,?,32µM*,?,-3%[88.5 µM]
COc1ccc(F)cc1Nc1cnc2ccc(N(C)C)nn12,?,i,100µM*,1%[70.6 µM],?
Cc1nn(-c2ccccc2)c2c1C(C)N(CC1CN(Cc3ccc(C(F)(F)F)cc3)C1)C2=O (configuration not stated),40µM*,.,32µM*,.,.
O=C(COc1ccccc1)NC1CCN(c2cc(-c3ccccc3)[nH]n2)CC1,?,i,?,-30%,0%
CNC(=O)C1CCN(c2nccc(Nc3ccc(C)cc3)n2)CC1,?,.,?,.,-19%[88.5 µM]
O=C(C1CC=CCC1)N1CCc2[nH]nc(-c3ccc(C(F)(F)F)cc3)c2C1 (configuration not stated),?,i,25µM*,-6%,-23%
COc1cccc(CC(=O)NC2CCN(c3cnn(C)c(=O)c3)CC2)c1,i,i,i,-5%,i
CNC(=O)c1cc(C2CC2)nc2onc(C3CCN(C(=O)c4ccc(OC)cc4)CC3)c12,-1%,.,?,.,.
OCc1ccc(CN2C[C@H](O)C[C@H]2c2nc(-c3ccccc3)no2)o1,-14%[174 µM],45µM*,-8%[172 µM],4%[70.6 µM],i
COc1ccc(-c2c(C(=O)NCCCc3ccccc3)nc3sccn23)cc1,35µM*,.,?,.,1%
COc1ccc(-c2[nH]nc3ncc(-c4ccc(OC)nc4)nc23)c(C)c1,?,i,22µM*,4%[70.6 µM],4%[88.5 µM]
CN1CCC(N2CCC[C@@H](O)[C@H](NC(=O)c3ccc(OCc4ccccc4)cc3)C2)CC1,?,i,79µM*,7%,2%
